For six compounds, outcome and Potency results are on record in PubChem BioAssay (Tox21).

Results filed as inconclusive are left out. Activity calls are given as the source filed them. Unless noted, calls follow the shape of the dose curve; as a rule, active = well fitted curve in the direction sought with a large enough effect in the repeat runs; inconclusive = weak or mixed curves; inactive = no such curve, though single readings can be large; an effect the other way counts as inactive or inconclusive.

Assay [1] can be described thus: qHTS assay for small molecule agonists of the p53 signaling pathway (AID 651631; calls by dose curve; also: nearly all actives have a fitted effect of over 15% in size). Conditions: HCT-116 p53RE-bla reporter, beta-lactamase FRET ratio, 16 h; series mostly up to 73.3 µM. In short, it runs like this:
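Stably transfected HCT-116 cells (beta-lactamase behind p53 response elements) get compounds after a 5 h settling period; 16 h later at 37 °C, FRET substrate is loaded and fluorescence read after 2 h.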

Assay [2] is described as follows: qHTS assay for small molecules that induce genotoxicity in human embryonic kidney cells expressing luciferase-tagged ATAD5 (AID 651632). Also: nearly all actives have a fitted effect of over 15% in size. The settings on record: HEK293T ATAD5-luciferase induction, 16 h; series mostly up to 83.3 µM. Summed up:
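DMSO vehicle served as the control. HEK293T reporter cells, 16 hr at 37C, then 30 min Amplite at room temperature; ATAD5 induction is measured as luciferase activity.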
For orientation: qHTS replaces the single test concentration by a dilution series.

The nature of assay [3]: qHTS assay for small molecule agonists of the p53 signaling pathway - cell viability (AID 651633; calls by dose curve; also: nearly all actives have a fitted effect of over 30% in size). The settings on record: p53RE-bla HCT-116 viability, ATP luminescence, 16 h; series mostly up to 83.3 µM. Summed up: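 p53RE-bla cells, seeded at 4,000 per well and rested 5 h at 37 C/5% CO2, received compounds in DMSO for 16 h at 37 C. CellTiter-Glo was then added, and luminescence was read after 30 min at room temperature to gauge cytotoxicity.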

Assay [4] in a line: qHTS assay for small molecules that induce genotoxicity in human embryonic kidney cells expressing luciferase-tagged ATAD5 - cell viability (AID 651634; calls by dose curve; also: nearly all actives have a fitted effect of over 25% in size). Conditions: HEK293T ATAD5-luc cells viability, CellTiter-Fluor, 15.5 h; series mostly up to 83.3 µM. Summed up:
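Here HEK293T cells with the ATAD5 luciferase reporter are incubated with test compounds for 15.5 hr, and cytotoxicity is then gauged by measuring protease activity in live cells using fluorescence.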

A short description of assay [5]: qHTS assay to test for compound auto fluorescence at 590 nm (red) in HepG2 cells (AID 720674). The settings on record: HepG2 autofluorescence, red 540/590 nm, 1 h; series mostly up to 91.3 µM. In short, it runs like this:
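Intrinsic compound fluorescence in the red window (Ex/Em 540/590 nm) is measured in attached HepG2 cells exposed for 1 hr, DMSO vehicle as baseline, benchmarked to Rose Bengal sodium.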

A short description of assay [6]: qHTS assay to test for compound auto fluorescence at 535 nm (green) in HepG2 cells (AID 720675). The settings on record: green autofluorescence 485/535 nm, 1 h; series mostly up to 91.3 µM.
A short description of assay [7]: qHTS assay to test for compound auto fluorescence at 460 nm (blue) in HEK293 cells (AID 720678). The settings on record: blue autofluorescence 405/460 nm; series mostly up to 91.3 µM. Summed up: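 Blue-channel (Ex/Em 405/460 nm) intensity measured in HEK293 cultures after overnight compound exposure at 37C; signal expressed relative to triamterene. Cells plated 2,000 per well in 10% dialyzed FBS medium and allowed 4-5 hr to attach.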

Assay [8] can be described thus: qHTS assay to test for compound auto fluorescence at 590 nm (red) in HEK293 cells (AID 720679). The settings on record: red autofluorescence 540/590 nm; series mostly up to 91.3 µM. Summed up:
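Red-channel autofluorescence (Ex/Em 540/590 nm; Rose Bengal sodium reference) was measured after overnight 37C, 5% CO2 exposure of attached HEK293 cells, 2,000 per well in medium with 10% dialyzed FBS.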

Assay [9] is described as follows: qHTS assay to test for compound auto fluorescence at 535 nm (green) in HEK293 cells (AID 720680). Conditions: green autofluorescence 485/535 nm; series mostly up to 91.3 µM.
Assay [10] is described as follows: qHTS assay to test for compound auto fluorescence at 460 nm (blue) in HEK293 cell free culture (AID 720681). The settings on record: cell-free medium, autofluorescence 405/460 nm (blue); series mostly up to 91.3 µM. Summed up:
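Test compounds were pinned into cell-free culture medium (DMEM with 10% FBS) and fluorescence was read directly at Ex/Em 405/460 nm. Signals were expressed as fluorescence equivalents of triamterene, with DMSO vehicle as control.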

Assay [11] can be described thus: qHTS assay to test for compound auto fluorescence at 535 nm (green) in HEK293 cell free culture (AID 720682). Conditions: cell-free medium, green autofluorescence 485/535 nm, active compounds read high; series mostly up to 91.3 µM. In short, it runs like this: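 Using fluorescein as calibrant, autofluorescence was quantified at 485/535 nm in cell-free DMEM containing 10% FBS after pintool addition of compound or vehicle.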

A short description of assay [12]: qHTS assay to test for compound auto fluorescence at 590 nm (red) in HEK293 cell free culture (AID 720683). The settings on record: cell-free medium autofluorescence, Ex540/Em590 red; series mostly up to 91.3 µM. Summed up:
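Tox21 10K library compounds were pinned into cell-free DMEM with 10% FBS and fluorescence was read at excitation 540 nm. Activity is expressed as Rose Bengal sodium equivalency.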

Assay [13] in a line: qHTS assay to test for compound auto fluorescence at 590 nm (red) in HepG2 cell free culture (AID 720684). Conditions: cell-free medium autofluorescence, red 540/590 nm; series mostly up to 91.3 µM. Summed up:
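Readout: intrinsic compound fluorescence at 590 nm emission after 540 nm excitation, scaled to Rose Bengal sodium. Matrix was cell-free MEM with 10% FBS; DMSO vehicle wells served as control.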

Assay [14] is described as follows: qHTS assay to test for compound auto fluorescence at 460 nm (blue) in HepG2 cell free culture (AID 720685). Conditions: Cell-free culture medium, blue autofluorescence 405/460 nm; series mostly up to 91.3 µM. In short, it runs like this: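 Cell-free plates of MEM plus 10% FBS received 23 nL compound or DMSO vehicle; blue-channel (405/460 nm) intensity scored against triamterene as reference fluorophore.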

Assay [15] in a line: qHTS assay to test for compound auto fluorescence at 535 nm (green) in HepG2 cell free culture (AID 720686). Conditions: Cell-free medium, green autofluorescence 485/535 nm; series mostly up to 91.3 µM.
Assay [16] is described as follows: qHTS assay to test for compound auto fluorescence at 460 nm (blue) in HepG2 cells (AID 720687). The settings on record: autofluorescence 405/460 nm, 1 h; series mostly up to 91.3 µM. In short, it runs like this: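 Cells (2,000/well in MEM with 10% FBS) attached overnight at 37 C, then were exposed to compound or DMSO for 1 hr at 37 C, 5% CO2. Fluorescence read at Ex/Em 405/460 nm, expressed as triamterene-equivalent signal.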

Assay [17] deals with Glucocorticoid receptor (Homo sapiens) (UniProt P04150). The assay can be described thus: qHTS assay to identify small molecule agonists of the glucocorticoid receptor (GR) signaling pathway (AID 720691; active = well fitted activation curve with a large enough effect in the signal ratio in the repeat runs, not every such curve was filed as active; the % refers to the signal ratio). The settings on record: GR-bla HeLa, beta-lactamase reporter ratio, 18 h; series mostly up to 62.4 µM. In short, it runs like this: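 Compounds in DMSO, alongside positive controls, were added to GR-bla HeLa reporter cells and incubated 18 h at 37 C; GRE-driven beta-lactamase was detected by fluorescence after 2 h with FRET substrate at room temperature.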

Assay [18] has the same target. The assay can be described thus: qHTS assay to identify small molecule antagonists of the glucocorticoid receptor (GR) signaling pathway (AID 720692; active = well fitted inhibition curve with a large enough effect in the signal ratio in the repeat runs, not every such curve was filed as active; the % refers to the signal ratio). Conditions: GR-bla HeLa, beta-lactamase FRET ratio, dexamethasone-stimulated, 18 h; series mostly up to 58.5 µM. Summed up: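 In a 1536-well cell format, compounds were added 4 h after seeding GR-bla HeLa cells, together with dexamethasone at 5 nM final; reporter activity was measured by FRET-substrate fluorescence following 18 h at 37 C.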

Assay [19] is described as follows: qHTS assay for small molecule disruptors of the mitochondrial membrane potential - cell viability (AID 720634; calls by dose curve;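 also: human HepG2 liver cancer cells; nearly all actives have a fitted effect of over 20% in size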). The settings on record: HepG2 viability, ATP luminescence (CellTiter-Glo), 1 h; series mostly up to 83.2 µM. In short, it runs like this:
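Viability of HepG2 cells is scored from ATP content by luminescence; cells are exposed to compound for 1 hr at 37 C and 5% CO2, then dosed with m-MPI dye before the CellTiter-Glo reagent.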

Assay [20] can be described thus: qHTS assay for small molecule disruptors of the mitochondrial membrane potential (AID 720635). Also: potency is read from the fitted curve at half-maximal effect. The settings on record: HepG2 mitochondrial membrane potential, Mito-MPS dye ratio; series mostly up to 83.2 µM. In short, it runs like this:
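HepG2 cells (2,000/well) attached overnight at 37C, then took compound for 1 hr at 37C, 5% CO2. Mito-MPS dye was added for 30 min; fluorescence was read at 490/535 nm (monomers) and 540/590 nm (aggregates).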

Glucocorticoid receptor (Homo sapiens), sequence (P04150 whole entry, looked up): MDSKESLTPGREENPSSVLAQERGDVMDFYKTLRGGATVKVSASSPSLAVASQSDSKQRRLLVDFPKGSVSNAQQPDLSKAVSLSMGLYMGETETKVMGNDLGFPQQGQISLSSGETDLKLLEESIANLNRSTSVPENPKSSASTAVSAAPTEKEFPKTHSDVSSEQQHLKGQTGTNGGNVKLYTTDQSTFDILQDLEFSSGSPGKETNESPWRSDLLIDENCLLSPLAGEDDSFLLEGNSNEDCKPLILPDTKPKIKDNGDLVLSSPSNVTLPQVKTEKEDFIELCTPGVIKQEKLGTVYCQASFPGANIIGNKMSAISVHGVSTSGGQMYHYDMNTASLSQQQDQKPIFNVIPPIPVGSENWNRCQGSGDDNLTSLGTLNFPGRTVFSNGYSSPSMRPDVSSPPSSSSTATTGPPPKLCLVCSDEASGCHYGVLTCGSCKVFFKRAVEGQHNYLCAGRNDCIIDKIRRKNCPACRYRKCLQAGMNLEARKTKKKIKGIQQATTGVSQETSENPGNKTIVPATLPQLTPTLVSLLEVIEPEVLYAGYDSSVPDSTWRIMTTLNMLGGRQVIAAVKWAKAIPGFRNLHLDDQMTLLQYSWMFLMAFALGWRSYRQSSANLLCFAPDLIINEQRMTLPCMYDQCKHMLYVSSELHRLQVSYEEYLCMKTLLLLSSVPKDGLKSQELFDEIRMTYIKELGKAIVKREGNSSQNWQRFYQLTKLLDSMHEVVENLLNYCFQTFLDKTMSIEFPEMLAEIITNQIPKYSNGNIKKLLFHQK

As to `CCOP(=S)(OCC)Oc1cnc2ccccc2n1`, the result in [1], in [2], in assay [3], in assay [4], in [5] and in assay [6] was inactive. The call in assay [7], in assay [8], in assay [9], in assay [10], in assay [11] and in [12] was inactive. Moreover, the outcome in assay [13], in [14], in assay [15], in [16] and in assay [17] was inactive. The Potency entry in [18] was “inactive”.

Turning to `CCCCN(CCCC)SN(C)C(=O)Oc1cccc2c1OC(C)(C)C2`, the compound was classed as inactive in assay [2], in [4], in assay [5], in assay [7], in [8] and in assay [9]. For the same compound, the compound was called inactive in assay [10], in [11], in [12], in assay [13], in assay [14] and in [15]. Also, the result in assay [16] and in assay [17] was inactive. For the same compound, in [19], the Potency entry was “inactive”. For the same compound, in assay [20], the Potency is 62.1 µM (active).

`CN(N=O)c1ccccc1`: the outcome in assay [2], in assay [3], in assay [4], in assay [5], in [7] and in [8] was inactive. In addition, the outcome in assay [9], in assay [10], in assay [11], in assay [12], in assay [13] and in assay [14] was inactive. Moreover, the result in assay [15], in assay [16] and in assay [17] was inactive. The Potency result in [19] and in assay [18] was “inactive” throughout.

Regarding `COc1ccc2c3c1O[C@H]1[C@@H](O)C=C[C@H]4[C@@H](C2)N(C)CC[C@@]341`, the call in [2], in [3], in [4], in assay [5], in assay [6] and in [7] was inactive. Moreover, the result in assay [8], in assay [9], in assay [10], in assay [11], in [12] and in assay [13] was inactive. Besides, the result in [14], in assay [15] and in assay [16] was inactive. Besides, the Potency result in [19] was “inactive”.

Consider `C1CN2CCN1CC2`, for which the compound was called inactive in [2], in [3], in [4], in assay [5], in [7] and in [8]. In addition, the result in assay [9], in assay [10], in assay [11], in [12], in assay [13] and in assay [14] was inactive. In addition, the outcome in assay [15] and in assay [16] was inactive.

As to `C1CC2OC2CC1C1CO1` (stereo not drawn), the compound was called inactive in assay [2], in assay [3], in [4], in assay [5], in assay [6] and in [7]. The compound was called inactive in [8], in [9], in [10], in assay [11], in assay [12] and in assay [13]. The result in [14], in assay [15] and in assay [16] was inactive. Besides, the Potency result in [19] and in assay [20] was “inactive” each time.
